# “And” between values parts separate entries of the source, which are not always exact repeats. Equal values may be shown once. Records with an inconclusive call do not appear. Entries that show only a call come without a potency. Values without a mark were called inactive. The source made the active and inactive calls. Calls come from the whole dose curve; as a rule, active = well fitted cell-killing curve with a large enough effect in the repeat runs; inconclusive = weak or mixed curves; inactive = flat fitted curve, though single readings scatter.
# Experiment: qHTS assay to identify small molecule antagonists of the estrogen receptor beta (ER-beta) signaling pathway - cell viability counter screen (AID 1259382); note: nearly all actives have a fitted effect of over 55% in size
# Settings: ER-beta-UAS-bla HEK293T viability, CellTiter-Glo luminescence, 16 h; series mostly up to 92.4 µM
# Text: U.S. Tox21 Program National Center for Advancing Translational Sciences [NCATS] NIH Chemical Genomics Center [NCGC] U.S. Environmental Protection Agency [EPA] National Institutes of Environmental Health Sciences [NIEHS] National Toxicology Program [NTP] U.S. Food and Drug Administration [FDA] Tox21 Assay Overview: Estrogen receptor (ER), a nuclear hormone receptor, plays an important role in development, metabolic homeostasis and reproduction. Two subtypes of ER, ER-alpha and ER-beta, have similar expression patterns with some uniqueness in both types. Endocrine disrupting chemicals (EDCs) and their interactions with steroid hormone receptors like ER causes disruption of normal endocrine function. To identify the compounds that inhibit ER signaling, an ER-beta-UAS-bla GripTite cell line (Life Technologies, Madison, WI, USA) containing a beta-lactamase reporter gene under the control of an UAS response element was used to screen Tox21 10K compound library. The cytotoxicity of the Tox21 compound library against the ER-beta-bla cell line was tested in parallel by measuring the cell viability using CellTiter-Glo assay in the same wells.
# Tox21 Assay Protocol Summary: ER-beta-UAS-bla HEK293T cells were dispensed at 2,000 cells/4 uL of assay medium containing 2% charcoal stripped FBS per well into black wall/clear-bottom 1536-well plates using a Multidrop Combi (ThermoFisher Scientific, Waltham, MA) dispenser. After the assay plates were incubated at a 37C and 5% CO2 for 6 hr, 23 nL of compounds dissolved in DMSO, positive controls or DMSO only was transferred to the assay plate by a Pintool station (Kalypsys, San Diego, CA), followed by addition of 1 uL (1nM as final concentration) of 17-beta-estradiol (E2) in assay medium using a Flying Reagent Dispenser (FRD, Aurora Discovery, San Diego, CA). The plates were incubated at 37C and 5% CO2 for 16 hr. Then 1 uL of LiveBLAzer B/G FRET substrate was added using a Flying Reagent Dispenser, the plates were incubated at room temperature for 2 hours, and fluorescence intensity was measured by an Envision plate reader (PerkinElmer, Shelton, CT). For cell viability readout that measures cytotoxicity, 4 uL/well of CellTiter-Glo reagent was added into the assay plates using a FRD. After 30 min incubation at room temperature, the luminescence intensity in the plates was measured using a ViewLux (PerkinElmer) plate reader.
# Potency is the fitted concentration of half-maximal effect.
Structure (SMILES),Potency,"activity change, negative = cytotoxicity"
C=C(c1ccc(C(=O)O)cc1)c1cc2c(cc1C)C(C)(C)CCC2(C)C,34.4 µM (active) and 29.8 µM (active),–
C=CC(=O)OCCN(CC)CC,inactive,–
CCCC(O)C(O)CO (stereo not given),inactive,–
CCCCCCCC(C)=O,inactive,–
C[C@@H]1CC[C@H]2C(C)(C)[C@H]3C[C@@]12CC[C@@]3(C)O,inactive,–
CCC(C)c1cc([N+](=O)[O-])cc([N+](=O)[O-])c1OC(=O)OC(C)C (stereo not given),inactive,–
COc1ccccc1OCCNCC(O)COc1cccc2[nH]c3ccccc3c12 (stereo not given),11.9 µM (active),–
C[Si](C)O[Si](C)C,inactive,–
CC(C)(c1cc(Br)c(OCCO)c(Br)c1)c1cc(Br)c(OCCO)c(Br)c1,53.3 µM (active),–
C=CC(C)C#N (stereo not given),inactive,–
CC(=O)OC1CCCCC1,inactive,–
CN(C)c1ccc(N=Nc2ccccc2C(=O)O)cc1,inactive,–
CCc1ccc(C)nc1,inactive,–
CC(C)OC(=O)c1cc(C(=O)OC(C)C)cc([N+](=O)[O-])c1,inactive,–
CCOCN(C(=O)CS(=O)(=O)O)c1c(C)cccc1CC,inactive,–
NC(=O)c1ccccc1N,inactive,–
CC1CCCNC1 (stereo not given),inactive,–
CNCC[C@H](Oc1cccc2ccccc12)c1cccs1,13.3 µM (active),–
CCCCCCCOC(=O)c1ccccc1C(=O)OCCCCCCC,inactive,–
CCCCCCCC/C=C\CCCCCCCC(=O)OCCOC(=O)CCCCCCC/C=C\CCCCCCCC,inactive,–

Structure (SMILES),Potency,"activity change, negative = cytotoxicity"
CCCCCCOc1cc(C)c(O)c(C)c1C,61.9 µM (active),–
CCCOc1sc(C(=O)N2CCC(c3cc(CN)ccc3F)CC2)c(C)c1Br,25 µM (active),–
CCCCCCCCCCc1ccccc1,inactive,–
CCC(=O)CC(C)CC (stereo not given),–,9.77% [at 0.349 µM]
OCCCCl,inactive,–
CC(C)=CC1CC(C)CCO1 (stereo not given),inactive,–
CC(=O)c1ccccc1N,inactive,–
CCN=C1C=CC(=C(c2ccc(N(CC)CC)cc2)c2ccc(N(CC)CC)cc2)c2ccccc21,21.6 µM (active),–
CCC1(c2cnc[nH]2)Cc2ccccc2C1,inactive,–
CCCCCCC(C)OC(=O)COc1nc(F)c(Cl)c(N)c1Cl (stereo not given),inactive,–
COC(=O)C1=C(C)NC(C)=C(C(=O)OCCCN2CCC(c3ccccc3)(c3ccccc3)CC2)C1c1cccc([N+](=O)[O-])c1 (stereo not given),23.7 µM (active),–
CO[Si](CCCNCCNCCN)(OC)OC,inactive,–
CCCCCCCCCCCC(=O)N(CC)CC,inactive,–
Cc1cn[nH]c1,inactive,–
CCOC(OCC)C(=O)c1ccccc1,inactive,–
CC(NCCC(c1ccccc1)c1ccccc1)c1ccccc1 (stereo not given),18.8 µM (active),–
Clc1ccc(C(c2ccccc2Cl)C(Cl)Cl)cc1 (stereo not given),inactive,–
CCc1cccc(CC)c1N(COC)C(=O)CS(=O)(=O)O,inactive,–
CCCC(C)CCC(C)=O (stereo not given),inactive,–
Cc1cccc(N(C)C)c1,inactive,–
